From the OligoGym collection come the findings set out here.
Further: reference of the scale not given here.

One test addresses ATP2B3. In words: pooled miR-30 sensor sort-seq; sequence = guide strand. The settings on record: shRNA.
On to TTTTTCAAGAGGATCTCTGAGG, for which the sensor-assay potency score (higher = more potent) is -0.749.

Consider TTGGCTTCTTTTGAACTCTTGG, for which the sensor-assay potency score (higher = more potent) is 0.325.

In turn, TTGTCGGTGGGAGACGACCGGG returned a sensor-assay potency score (higher = more potent) of -1.43.

For the sequence TTTGCTTTTAATATCTATTGGC, the sensor-assay potency score (higher = more potent) turned out to be 0.393.

The sequence TTGCTGTTCAAGATGTTGGTGC yielded a sensor-assay potency score (higher = more potent) of 0.726.

Another test deals with ATP2C2. The test is described as above. The following applies: shRNA.
The sequence TCATCTTAAACACTTCTCCGAA came in with a sensor-assay potency score (higher = more potent) of -0.15.

As for TACGACATCACCAGGAACCAGT, the sensor-assay potency score (higher = more potent) was -0.544. The same measure, in the same setting: with TCATCTTCACAGACACACCAGA the figure was -0.317; with TTGTGCTTTGGGCTGGTCCTGA, -0.105. On the same count and under the same terms, with TTTAATATCACTTAAGTCCATC the figure was -0.736; with TAAGAGGAAAAACTGATCCGGT, -0.305. The same measure, in the same setting: with TTAAACACTTCTCCGAACTGAG the figure was -0.019; with TAGAGGAACATGTGGTTCCTGA, -0.803. Regarding TTCTGCTCTGAACTGAATGGAA, the sensor-assay potency score (higher = more potent) is -0.474. On the same count and under the same terms, then TTCCTCTTCGTCCTTCTCCAGC, with -1.04; and TTGTACATGGTGCAGTAGCGGA, with -1.45.
